The structures appear in SMILES notation. Results with a measured potency or affinity are listed apart. Calls of active or inactive are those of the source.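 Rule for the calls: active = falling luciferase signal whose fitted half-maximal concentration is at most twice the top tested dose; inconclusive = flat inhibition between 30 and 70% or a poor curve fit; inactive = the rest.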

A short description of this assay: off-target signal loss in HeLa-CEM21 co-culture – HeLa F-luc CTL cells, cherry-picked, counter-screen for HIV-1 Env fusion inhibitor project, dose response (AID 652040).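 Note: more negative values mean stronger loss of luciferase signal.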 The following applies: HeLa-F-luc CTL cells with CEM21, firefly luciferase counterscreen; series mostly up to 35 µM.
Take `CCOC(=O)C(C)Oc1cccc2c(=O)n(CC(=O)NCCc3ccc(OC)c(OC)c3)ccc12` (centres undefined): the result was inactive. To `CC1(C(=O)NCc2ccc3c(c2)OCO3)CCN1Cc1csc2ccccc12` (centres undefined) belongs “inactive”; to `O=C(Nc1cccn(Cc2c(Cl)cccc2Cl)c1=O)c1ccc(Cl)cc1`, “inactive”; to `Cc1nc2sc(C(c3ccco3)N3CCC(Cc4ccccc4)CC3)c(O)n2n1` (centres undefined), “inactive”.

Regarding `COc1cc(-c2cc(OC)c(O)c(OC)c2)cc(OC)c1O`, the result was inactive. Next, `CC(=O)c1c(C)[nH]c(C(=O)OCC(=O)Nc2ccc(Cl)c(S(=O)(=O)N(C)C)c2)c1C`: “inactive”; `c1ccc2c(c1)CCN(c1ncnc3c1[nH]c1ccccc13)C2`: “inactive”; `CCOC(=O)C1CCCN(Cc2nc(N)nc(Nc3ccc(OC)cc3)n2)C1` (centres undefined): “inactive”. `COc1cc(CSc2nnnn2-c2ccc(C)cc2)cc(OC)c1OC`: the compound was classed as inactive.

With `O=C(c1ccc(Cl)s1)N1CCN(c2nc3ccccc3s2)CC1`, the result was inactive.

For the compound `O=S(=O)(NC1CC1)c1ccc(S(=O)(=O)N2CCCc3ccccc32)cc1`, the outcome was inactive. In the case of `Oc1ccc(C=NNc2ccccn2)c(O)c1`, the result was inactive. To `O=C1COc2ccc(-c3csc(=Nc4ccc(OC(F)F)cc4)n3CC3CCCO3)cc2N1` (centres undefined) belongs “inactive”; to `O=c1c2ccccc2nnn1CSc1nnc(COc2ccc(Cl)cc2)n1Cc1ccco1`, “inactive”.

Regarding `CCOC(=O)C1CCN(C(=O)c2ccc3c(c2)C(=O)N(c2ccccc2C)C3=O)CC1`, the compound was called inactive. As to `CCNC1CCC(Nc2ccnc3cc(Cl)ccc23)CC1` (centres undefined), the call was inactive. `O=C(COC(=O)c1ncc(Cl)c(Cl)c1Cl)NCc1cccs1`: the call was inactive. Next, `C[C@@H]1CN([C@H](C)CO)C(=O)c2cccc(NC(=O)c3ccncc3)c2O[C@@H]1CN(C)Cc1ccc(C(=O)O)cc1`: “inactive”; `CCOC(=O)[C@@H]1[C@H]2COc3cc(OC)ccc3[C@H]2N2C(=O)N(c3ccc(C(F)(F)F)cc3)C(=O)[C@]12C`: “inactive”; `O=C(NNS(=O)(=O)c1ccc(F)cc1F)C1Cc2c(ccc3ccccc23)O1` (centres undefined): “inactive”. Next, `CCCCCCCn1c2c(c(=N)c3c1CCC3)CCCC2`: “inactive”; `Cc1ccc(OCCN2CCN(c3ncnc4sc(C)c(C)c34)CC2)cc1`: “inactive”. As to `Cc1ccc(-c2nnc(N3CCN(C(=O)COc4ccccc4)CC3)c3ccccc23)cc1`, the outcome was inactive.

Consider `Cc1cc(C(=O)NC2CCCc3c2cnn3-c2ccc(C(C)(C)C)cc2)nn1C` (centres undefined), for which the result was inactive.

With `CC(C)OCCCNc1ncnc2c1[nH]c1ccccc12`, the compound was classed as inactive. To `c1coc(CNc2c3c(nc4ccccc24)CCC3)c1` belongs “inactive”; to `Cc1ccc(C2CC(=O)c3cnc(N4CCc5ccccc5C4)nc3C2)cc1` (centres undefined), “inactive”; to `CCn1c(/C=C/N(C)c2ccccc2)[n+](CC)c2ccc(Cl)cc21`, “inactive”. With `O=C(Nc1ccc(Cl)cc1)C1CCCN(C2=NS(=O)(=O)c3ccccc32)C1` (centres undefined), the result was inactive.

Turning to `CCN(C1CCCCC1)S(=O)(=O)c1ccc(S(=O)(=O)NCc2ccncc2)cc1`, the call was inactive. Next, `Cc1nc2ccc(NC(=O)c3ccc(Cl)c(S(=O)(=O)N(C)c4ccccc4)c3)cc2s1`: “inactive”.

In the case of `COc1ccc(-c2nn(C)c(=O)c3ccccc23)cc1NC(=O)Cn1nc(C)c2ccccc2c1=O`, the call was inactive. Next, `c1ccc2c(c1)OCC(CNc1ncnc3nc[nH]c13)O2` (centres undefined): “inactive”; `O=C(Nc1ccc(CN2CCOCC2)cc1)c1ccc(-c2cccc(Cl)c2)o1`: “inactive”; `Nc1ccn([C@@H]2O[C@H](C(=O)NCc3ccc4c(c3)OCO4)[C@@H](O)[C@H]2O)c(=O)n1`: “inactive”.

Regarding `O=C(Nc1cc2c3c(c1)CC(=O)N3CCC2)c1ccc(Cl)cc1`, the call was inactive. Next, `CCc1ccc(Nc2n[n+](-c3ccccc3)c(-c3c(Cl)cccc3Cl)s2)cc1`: “inactive”; `CCCCNC(=O)C[C@H]1C[C@@]2(C(=O)OC)C(=C[C@H](C(C)(C)C)O[C@@H]2C)N(Cc2ccc3c(c2)OCO3)C1=O`: “inactive”; `COc1ccc(OCC(=O)Nc2ccccc2N2CCCCC2)cc1`: “inactive”.

These data come from PubChem BioAssay AID652040 (Broad Institute, 2013).
